Bioassay records as filed in PubChem.
A selection: hits, their analogues and other compounds. The true share with any hit is near 0.98%.
Mtb UGM inh: blocks M. tuberculosis UGM enzyme; P9WIQ1; purified UGM, fluorescence polarization probe displacement; inhibition, % at 10 µM; 320,000 tested, 0.06% active; in the data active means inhibition above about 10%, passing the limit was not always enough; inconclusive means no clear call, values can overlap the other calls
FadD28 FP inh: M. tuberculosis FadD28 bisubstrate binding inhibition. FadD28 bisubstrate probe binding, fluorescence polarization. inhibition, % at 12.5 µM. 360,000 tested, 0.22% active; in the data active means inhibition above about 8.5%, passing the limit was not always enough; inconclusive means no clear call, values can overlap the other calls
Y pestis TopoI: inhibitors of Yersinia pestis topoisomerase I; activity, % at 10 µM; 360,000 tested, 0.064% active; Y. pestis Topo-I cleavage product accumulation, plate reader; in the data active means activity above about 50%, passing the limit was not always enough; inconclusive means no clear call, values can overlap the other calls
Mtb bLac sens: beta-lactam sensitization of Mtb H37Rv. M. tuberculosis H37Rv growth with meropenem, percent inhibition. inhibition, % at 25 µM. 330,000 tested, 0.27% active. AID 434955; call rule not given here;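 further: growth measured after seven days incubation then overnight dye step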
Rv3671c inh: inhibits the M. tuberculosis serine protease Rv3671c; P9WHR9; inhibition, % at 5.96 µM; 320,000 tested, 0.048% active; in the data active means inhibition above about 38%;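 further: extracellular domain of Rv3671c used as enzyme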
Target sequence (P9WHR9 whole entry, looked up, the tested form may be a part): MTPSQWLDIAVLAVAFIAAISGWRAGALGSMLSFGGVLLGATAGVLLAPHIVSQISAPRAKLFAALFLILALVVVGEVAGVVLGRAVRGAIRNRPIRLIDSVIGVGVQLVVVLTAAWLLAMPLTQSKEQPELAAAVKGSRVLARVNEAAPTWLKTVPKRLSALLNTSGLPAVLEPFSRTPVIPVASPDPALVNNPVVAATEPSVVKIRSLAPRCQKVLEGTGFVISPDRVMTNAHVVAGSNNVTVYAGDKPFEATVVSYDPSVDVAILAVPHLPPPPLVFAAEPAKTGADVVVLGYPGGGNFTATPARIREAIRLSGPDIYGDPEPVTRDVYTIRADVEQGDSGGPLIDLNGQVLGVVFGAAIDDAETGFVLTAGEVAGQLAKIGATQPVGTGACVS
PfHsp40 yeast: restores yeast growth despite PfHsp40 toxicity; AID 504582; S. cerevisiae expressing PfHsp40, growth rescue, ATP luminescence; growth rescue, % at 12.5 µM; 340,000 tested, 0.68% active; in the data active means growth rescue above about 28%, passing the limit was not always enough; inconclusive means no clear call, values can overlap the other calls;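 further: yeast W303a lacking pdr1 and pdr3 grown in galactose medium; growth measured after three days at 30 °C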
Hits are given with their value; - = inactive; ? = inconclusive; . = no result given.

SMILES	Mtb UGM inh	FadD28 FP inh	Y pestis TopoI	Mtb bLac sens	Rv3671c inh	PfHsp40 yeast
O=C(COC(=O)c1ccc([N+](=O)[O-])o1)Nc1ncc(Cl)cc1Cl	-	-	-	-	-	49.2
O=[N+]([O-])c1ccc(Sc2nc3ccccc3o2)c([N+](=O)[O-])c1	-	-	-	?	-	-
Cc1ccc(S(=O)(=O)/N=C2/NC(=O)/C(=C\c3ccco3)S2)cc1	-	11.9	-	-	-	-
Cc1nc2c(OCCC3CCCCC3)cccn2c1N(C)C(=O)CCC1CCCC1	.	-	-	.	.	.
CNc1ccccc1C(=O)OCC(=O)N1CCc2ccccc2C1	.	-	-	.	.	.
COc1cc(/C=N/NC(N)=S)ccc1OCc1ccc(C)cc1	-	16	-	-	-	-
CC(C)OCCCn1c(=NC(=O)c2ccncc2)c(C#N)cc2c(=O)n3ccccc3nc21	38	-	-	-	-	-
O=C(/C=C/c1ccco1)NC(=S)Nc1ccccc1N1CCCC1	-	-	-	-	-	58.9
C/C(C/C(C)=C1/SC(=S)NC1=O)=C1\SC(=S)NC1=O	.	20	-	.	.	-
CSc1ccccc1C(=O)OCC(=O)NC1CCCCCCC1	.	-	-	.	.	.
NC(=O)N=Nc1c2[nH]c3ccccc3nc-2c2ccccc12	-	-	-	-	-	45
C/C(=N\Nc1ccc([N+](=O)[O-])cc1)c1ccc(O)cc1	-	-	-	-	-	180
Cc1ccc(S(=O)(=O)/N=C2/C=C(Sc3ncn[nH]3)C(=O)c3ccccc32)cc1	-	-	-	-	-	119.2
COc1ccccc1CNc1nc2cc(-c3ccsc3)sc2c(=O)n1C	.	-	-	.	.	.
CCCCCC(=O)N/N=C(\C)c1ccc(NC(=O)c2ccco2)cc1	-	-	-	-	-	59
O=C1NC(=S)N/C1=C\c1cccc([N+](=O)[O-])c1	-	-	-	-	-	-
COc1cc(NC(=O)c2ccc3c(c2)OCCO3)ccc1NC(=O)c1cccs1	-	-	-	-	-	71.2
C#CCOCCOCCOCCNc1nc(N2CCN(C(=O)[C@H](CCCCN)n3cc([C@@H](N)C(C)CC)nn3)CC2)nc(N2CCN(C(=O)[C@H](Cc3cc4ccccc4[nH]3)n3cc([C@@H](N)CC(C)C)nn3)CC2)n1 (some centres not stated)	-	-	-	-	-	39
C#CCOCCOCCOCCNc1nc(N2CCN(C(=O)CCCCCCCCCCNC(=O)[C@H](CO)n3cc(CCCSC)nn3)CC2)nc(N2CCN(C(=O)CCCCCCCCCCNC(=O)[C@H](CCCCN)n3cc(CCO)nn3)CC2)n1	-	-	-	-	-	-
COc1cccc(NC(=O)CN(C)C(=O)c2cccnc2Nc2cccc(C(F)(F)F)c2)c1	-	-	-	-	-	299
COc1ccc(-c2nc3c(c(=O)[nH]c(=O)n3Cc3ccccc3)n2C)cc1	-	-	-	-	-	-
O=C(CCN1C(=O)c2ccccc2C1=O)NC(=S)Nc1cccc(Cl)c1	-	-	-	-	-	66
Cc1ccc(CNC(=S)NC2CCC(C(C)(C)C)CC2)cc1 (configuration not stated)	-	-	-	-	.	187.8
COc1ccc(NC(=O)CSc2ncnc3sc(C)cc23)cc1	-	-	-	-	-	-
CN(C)c1ccc(C=c2c3cc([N+](=O)[O-])ccc3n3c2cc(-c2ccccc2)[n+]3C)cc1	.	-	-	.	.	-
SMILES	Mtb UGM inh	FadD28 FP inh	Y pestis TopoI	Mtb bLac sens	Rv3671c inh	PfHsp40 yeast
Cc1cccc(S(=O)(=O)NC(=O)C2(C)CCN2C(=O)C2(c3ccc(Cl)cc3)CCC2)c1 (configuration not stated)	.	-	-	.	.	.
O=C(CC[C@H]1O[C@@H](n2cnc3c(NC(=O)c4ccccc4)ncnc32)[C@H](O)[C@@H]1O)NCc1ccc(OC(F)(F)F)cc1	.	-	.	.	.	.
CCN(CC)CCNCc1nc2ccccc2c(=O)n1-c1ccc(F)cc1	-	-	-	-	-	-
CCC(NCc1cccnc1)c1ccc(OC)c(OC)c1 (configuration not stated)	.	-	-	.	.	-
COc1ccc(-c2sc3ccc(OC)cc3c2C#CCCO)cc1	-	-	-	-	-	46.2
C#CC[N+](C)(C)CCCCCCCCCC	-	-	-	-	-	-
Cn1cnc(S(=O)(=O)N2CCCCC2c2cc(C(=O)Nc3cccc(C#N)c3)no2)c1 (configuration not stated)	.	-	-	.	.	.
CN(C)c1ccc(C=c2c3ccccc3n3c2c2c([n+]3C)CCCC2)cc1	.	-	-	.	.	300
C#CCOCCOCCOCCNc1nc(N2CCN(C(=O)CCCCCCCCCCNC(=O)[C@H](CO)n3cc(CCCSC)nn3)CC2)nc(N2CCN(C(=O)CCCCCCCCCCNC(=O)[C@H](CCCN=C(N)N)n3cc(C[C@@H](C)CC)nn3)CC2)n1	-	?	-	-	-	30
Cc1csc2nc(CNS(=O)(=O)c3ccc4c(c3)OCCO4)cn12	-	-	-	-	-	63
CCN1C(=O)c2cccc3c(N)ccc(c23)C1=O	36.8	-	-	-	-	-
CCC1CC(C(=O)O)CC(=O)N1 (configuration not stated)	.	-	.	.	.	.
CNc1cncc(-c2cccc(C(=O)N(C)C)c2)n1	.	-	-	.	.	.
N#Cc1ccccc1NC(=O)c1cc(=O)c2ccccc2o1	-	12.3	-	-	-	-
CC(=O)Nc1cccc(NC(=O)CSc2ccc(-c3ccccn3)nn2)c1	-	-	-	-	-	438
C[N+](C)(C)CCCCCC[N+](C)(C)C	-	-	-	-	-	-
CN(C(=O)CSc1nnc(-c2ccc(F)cc2)n1C)C1CCS(=O)(=O)C1 (configuration not stated)	-	-	-	-	-	-
C[C@@]12C(=O)Nc3ccc(Cl)cc3C(=O)N1[C@H]1c3ccccc3OC[C@@H]1[C@@H]2c1ccccc1	-	-	-	-	-	118
Cc1ccsc1-c1cc2nc(NCCCN(C)C)n(C)c(=O)c2s1	.	-	-	.	.	.
Cc1ccc(OC(=O)CCC(=O)Oc2ccc(C)cc2C)c(C)c1	.	-	60	.	.	-
COc1cc(NC(=O)Nc2nc(C(N)C3CCCCC3)cs2)cc(OC)c1OC (configuration not stated)	.	-	-	.	.	.
NC(=O)Nc1ccc(Nc2ccccc2)cc1	-	-	-	-	-	-
COCCCNC(=O)c1ccc(S(=O)(=O)c2ccc(C)cc2)c(NC(C)=O)c1	-	-	-	-	-	91.2
